HCMV antiviral – blocks human cytomegalovirus replication; activity change, negative = inhibition, % at 57.5 µM; actives 4.5% (n = 410,000); HFF cells, HCMV-luciferase reporter, 72 h; hits give low values; in the data active = activity change below about -60%; inconclusive = no clear call, values can overlap the other calls; inactive = above about -39%
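Cell-based, HFFs, 1000 cells/well, 16 h 37C; cpds in DMSO + HCMV-luc, MOI 1 PFU/cell; 72 h 37C; OneGlo luminescence after 5 min RT; norm. to buffer vs Salinomycin 10uM.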
LASV entry inh – Lassa virus entry inhibition | Lassa virus pseudotype entry inhibition, cell reporter | Potency, µM (series often up to 37.9 µM), without a hit: at the highest dose activity change, negative = inhibition, hits mostly inhibitors | actives 1.2% (n = 300,000) | AID 540256; calls by dose curve; tested in HEK293 cells; also: potency is read from the fitted curve at half-maximal effect; nearly all actives have a fitted effect of over 50% in size
HCV inh – inhibitors of hepatitis C virus infection; Huh7.5.1 HCVcc-Cre infection, luciferase reporter, 44 h; Potency, µM (top dose mostly 41.8 µM), inactives show at the top dose activity change, negative = inhibition, most hits filed as inhibitors; actives 3.4% (n = 340,000); AID 651820; active = well fitted inhibition curve with a large enough effect; inconclusive = small, poorly fitted or top-dose-only effect, or another doubt; inactive = no such curve, though single readings can be large or run the other way; also: potency is read from the fitted curve at half-maximal effect
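1,000 cells/well; 4 h culture; + compound; + HCVcc-Cre (~0.5 moi); 44 h; luciferase substrate, RT 15 min; read 15 sec.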
Vaccinia Venus – inhibitors of vaccinia virus (Venus reporter). Potency, µM (highest dose often 36.5 µM), for inactives: at the highest dose activity change, negative = inhibition, hits mostly inhibitors. Vaccinia virus Venus reporter expression, fluorescence. AID 720580. actives 0.46% (n = 330,000); calls by dose curve; tested in A549 cells; also: potency is read from the fitted curve at half-maximal effect; nearly all actives have a fitted effect of over 30% in size
VACV mCherry inh – vaccinia inhibition (mCherry reporter); Vaccinia virus mCherry reporter infection, fluorescence; actives 0.63% (n = 310,000); Potency, µM (series often up to 36.5 µM), without a hit: at the highest dose activity change, negative = inhibition, usual class: inhibitors; AID 720579; calls by dose curve; tested in A549 cells; also: potency is read from the fitted curve at half-maximal effect; nearly all actives have a fitted effect of over 35% in size
Marburg entry inh – inhibitors of Marburg virus binding or cell entry | Marburg virus pseudotyped entry inhibition, cell reporter | Potency, µM (series often up to 37.8 µM), for the others: at the highest dose activity change, negative = inhibition, usual class: inhibitors | actives 1.8% (n = 300,000); calls by dose curve; tested in HEK293 cells; also: potency is read from the fitted curve at half-maximal effect
* hit, by the source's call; i = inactive; ? = inconclusive; / = no result given; [ ] = another dose, or the depositor's remark. In the library only some 7.8% were active in any assay of this set; here they are far more common. % is scaled to controls: 0 for no effect and ±100 for the full control effect.

SMILES	HCMV antiviral	LASV entry inh	HCV inh	Vaccinia Venus	VACV mCherry inh	Marburg entry inh
COC(=O)CCn1nnc(-c2ccc(C(C)C)cc2)n1	-62*	?	-1%	/	/	?
Cn1c(=O)c2c(nc(Sc3ncccn3)n2Cc2ccccc2Cl)n(C)c1=O	-9	-28%	11%	/	/	-1%
COCCNC(=O)CSc1nc(-c2ccccc2C)nc2c1c(=O)n(C)c(=O)n2C	1	-27%[46.1 µM]	/	-2%	7%	/
Cc1cccc(-c2nc3c(cnn3-c3ccccc3)c(=O)n2-c2ccc(Br)cc2)c1	60	5%[46.1 µM]	/	-12%	-14%	/
O=C(CC1Sc2ccccc2NC1=O)NNc1ccc(Cl)cc1Cl (stereo not given)	-9	-27%[46.1 µM]	-3%	?	4.5µM*	?
O=C(O)c1cccc(COc2ccccc2Cl)c1	?	0.52µM*	13%	/	/	0.41µM*
O=C1CC[C@@H](S(=O)(=O)c2ccccc2)[C@H](c2ccccc2)N1Cc1ccccc1	-15	/	/	/	/	/
Cc1ncc2c(c1CNC(=O)/C=C/c1cccs1)CCN(C(=O)c1cc(C(C)C)on1)C2	/	/	/	6%	-1%	/
Cn1cc(C=O)c2ccccc21	-10	/	3%	-17%	-17%	/
COc1ccc(-c2nc(SCC(=O)N3CCC(C)CC3)n[nH]2)cc1	14	3.2µM*	/	-13%	-20%	/
CCCCn1c(NC(=O)c2ccccc2)nc2ccccc21	-27	?	13µM*	-23%	i	?
CN(C)S(=O)(=O)c1ccc(Nc2nc(C3CC3)nc3c2nnn3Cc2ccccc2Cl)cc1	-79*	?	?	-19%	i	-34%
Cc1ccc(-n2nnnc2-c2cnc3ccc(Cl)cc3c2-c2ccccc2)cc1	?	?	10µM*	/	/	?
CC(=O)NC(c1cc(Cl)c2cccnc2c1O)C1CC1 (stereo not given)	-97*	/	/	/	/	/
CCOC(=O)c1c(NC(=O)C2c3ccccc3Oc3ccccc32)sc(C(=O)N(CC)CC)c1C	/	?	7.1µM*	-28%	/	13µM*
Cc1oc(-c2ccc(Cl)cc2)nc1CN1CCCC(C(=O)NCc2ccccc2)C1 (stereo not given)	-18	27%[46.1 µM]	/	-29%	-29%	-3%[46.1 µM]
CN(C)CCCN(C(=O)c1ccc2c(c1)CCCC2)c1nc2c(F)cccc2s1	-35	?	7.9µM*	-20%	-30%	-18%
CCOC(=O)c1c(NC(=O)COC(=O)Cc2c[nH]c3ccccc23)sc(C(=O)N(C)C)c1C	32	19%	14µM*	-12%	-18%	4%[46.1 µM]
Cc1cccnc1C(NC(=O)C1CCN(Cc2ccccc2)CC1)c1ccc(F)cc1 (stereo not given)	-62*	/	/	-8%	i	/
COc1ccc(/C=C/C(=O)O)cc1S(=O)(=O)NCc1ccco1	11	0%[46.1 µM]	8%	-4%	i	4%[46.1 µM]
O=C(/C=C/c1ccccn1)NCC1Cc2cccc(-c3ncccn3)c2O1 (stereo not given)	/	/	/	-16%	0%	/
Nc1ncc(-c2cccc(S(N)(=O)=O)c2)c2scc(-c3ccc(F)c(Cl)c3)c12	/	22µM*	/	/	/	/
Cc1cccc(-n2ncc3c(N4CCC(C)CC4)ncnc32)c1	147	/	-3%	-7%	6%	/
CNc1ccc(C(=O)CC(O)CCC(C)C2OC(=O)CC(O)CC(=O)CC(O)CC(O)CC(O)CC(O)CC3(O)CC(O)C(C(=O)OC)C(CC(O[C@@H]4O[C@H](C)[C@@H](O)[C@H](N)[C@@H]4O)/C=C/C=C/C=C/C=C/C=C/C=C/C=C/C2C)O3)cc1 (stereo not given in full)	/	/	/	-12%	-17%	/
COc1ccc(Cl)cc1NC(=O)CN(C1CCCCC1)S(C)(=O)=O	24	12%	4.5µM*	/	/	-12%
CCN(c1ccccc1)S(=O)(=O)c1ccc(C(=O)Nc2nnc(C3CC3)o2)cc1	-69*	?	?	-28%	-28%	?
O=C(CN1C(=O)c2ccccc2C1=O)NCC1Cc2cccc(-c3ncccn3)c2O1 (stereo not given)	/	/	/	-13%	-15%	/

Screening data deposited in PubChem BioAssay by National Center for Advancing Translational Sciences (NCATS).
